Assay results published in PubChem BioAssay AID1508600 (Functional Genomics Laboratory (NCATS/FGL), 2020).
About 3,700 (7%) of roughly 53,000 sequences were called active.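 The calls were made as follows: active = gene knockdowns whose robust z-score for IL-1 alpha signal is at least 2 or at most -2, so actives lie on both sides; inactive = the rest.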 Only a selection was taken, and actives are over-represented in it overall.

experiment: Components of the Cytosolic LPS Sensing Pathway: Gene Identification via Genome-wide siRNA Screen; settings: RAW264.7 macrophages, IL-1a HTRF, actives lie on both sides, screened at 100 nM (by protocol), cells primed 5 h with Pam3CSK4 first;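 also: robust z of the log signal after scaling to non-targeting control siRNA wells of the plate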
In short: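 Cells (RAW264.7, 1×10^4 per well) were transfected with siRNA at 100 nM and cultured 48h at 37 degrees C. Pam3CSK4 was added for 5 hours; LipidA transfection followed for 24 hour. IL-1a was then measured by HTRF.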

Sequence	z-score
GGCCUGACUUUUUGUCUUATT against Klhl15	1.09 (inactive)
GGAAAUGUUUCUGUUCAUUTT against Nipsnap3b	0.295 (inactive)
GGUACCCAGCGAUCAUGCATT against Olfr1370	-0.109 (inactive)
GCUGAGAGGUAAAGACACATT against Cntd1	0.116 (inactive)
GGACAAAUGGGUAUUAUCUTT against Phxr4	-1.01 (inactive)
CCACCCUGAUUUAAGAAGGTT against Ndufs3	2.53 (active)
GAGACAGAUAGGCAGAAAATT against Olfr478	-1.02 (inactive)
GGUAGAAAUUUACCUCAUUTT against Dusp4	-1.42 (inactive)
GGUGGAAAAUGGUUGGUUUTT against Mfap3	-0.493 (inactive)
GGUCAGCGAACCACGAUAATT against Olfr314	-0.792 (inactive)
GGUCUGGAGACUUUCAGUCTT against Hexa	0.521 (inactive)
GGAAGACUAGGAGAGACGGTT against Pqlc3	-0.739 (inactive)
GGAAAACCAGAAAGAAUUUTT against Crnkl1	-0.334 (inactive)
CGGGAAGUAGUGCAACACCTT against Taldo1	-0.902 (inactive)
GCAGUUUCGUUCCUACUCGTT against Cdkn2aipnl	0.796 (inactive)
GGAGUCCUACGUCAAAGAATT against Pigz	-0.251 (inactive)
GGCAGAGCUCAAAAAGAAATT against Ankrd1	-1.94 (inactive)
GGUCAACAUUUGCUGUAAGTT against Inhba	-0.599 (inactive)
GCUACUGCAGUAUACAUUGTT against Olfr869	2.21 (active)
GAUCAGAUGUUUGGGACUUTT against Olfr512	2.25 (active)
GCCUUUACACUAAUGAUAATT against Cilp	0.455 (inactive)
GGGAUAAUAAUGUUGAUUGTT against Mrc1	-0.152 (inactive)

Sequence	z-score
GGCAUGAUGCUGAUCAUUCTT against Olfr1100	-0.0763 (inactive)
GGAAGCUGUGCUGAAUGGUTT against Atp5l	0.387 (inactive)
GGAAGAUAAAUGUCACAAATT against AA792892	0.392 (inactive)
GGUGGACAUUCCUAAGAUUTT against Ago1	-0.97 (inactive)
GCCAACCAGGAUUUUACAATT against Fga	0.463 (inactive)
GGGACAAAACCUUGAUGGUTT against Vmn1r200	-0.254 (inactive)
GAGAAGAAAAAAUGCAGUGTT against Olfr825	0.0375 (inactive)
GGAGAAUAAAACUUCCAGATT against Urod	-0.436 (inactive)
GGAAAUCGUGCGUGGCUACTT against Phpt1	1.57 (inactive)
GGGCUCUGAAUUGAAGAAATT against Ralgps2	-0.163 (inactive)
GCGUGUUGAAUUGAGGAAGTT against Galnt11	4.15 (active)
GCACCAGCUCUAAUUCAGATT against Herpud2	1.48 (inactive)
GCUCCUCAUGAUAUUGGCCTT against Nagk	0.239 (inactive)
GUUCCGACUGAACUUGUAUTT against Psmb3	-2.55 (active)
CCGUGUGACAUUUGAGUAUTT against Crhbp	1.42 (inactive)
CCACCAAUGAUUUGAUGCATT against Gpr75	-0.0162 (inactive)
AUUUCUGUAAGGCAAAUGUTT against Olfr970	-0.454 (inactive)
GCUUGCCUGACCUGAAACATT against Apool	-2.38 (active)
CCAGGACCUUAUCAGGUUUTT against Idh2	2.44 (active)
GGCAAGUUGACCGUGUUUUTT against Dtnb	-0.307 (inactive)
GGCUUACCUACAACAAGUUTT against Ccnt1	-2.07 (active)
GGUCAAAUCACUGAGUUUUTT against 9530080O11Rik	1.74 (inactive)

Sequence	z-score
GGCAAAUUUUUGGAGAUGUTT against Hspa4	0.931 (inactive)
GGCAAAUAGUUUCUUCAAUTT against Npnt	-0.485 (inactive)
GGCACACACUCCCUGACAATT against Cst3	-0.863 (inactive)
CCCAUUUGCUCUGUGGAUCTT against Tha1	0.289 (inactive)
GGUGCUAAGCAUGAAGCCUTT against Stk16	-1.01 (inactive)
GCAAGUUAAGGAUAUCAUGTT against Katna1	1.2 (inactive)
GGUCAUUUGUUUUCAGGGATT against Tfdp2	3.07 (active)
GGAAUCAGCUAAUGAUUUCTT against Tyw1	0.819 (inactive)
GGAAACUCCGUCCCAAUUGTT against Trim68	1.39 (inactive)
GCUACUCUUAUUCUACUUCTT against Slc29a3	0.145 (inactive)
GUGUUUCCUUGUUAAGAUUTT against Bloc1s4	-0.841 (inactive)
CGAAGUGAAAAGUAUGACCTT against Lrrc72	-0.083 (inactive)
GGAGAGGCAUCUUUUCCUATT against Arhgap20	-0.338 (inactive)
CCCGGUUAGCCUUUGAUUGTT against Lamc3	0.576 (inactive)
CCUAUUGUGAGCUUAAUGCTT against Nrxn2	-0.74 (inactive)
GGUGGAUACACAGGACAAATT against Invs	1.58 (inactive)
GGAGACCUUCAGCUUGGAATT against Zfp260	0.0537 (inactive)
GGGUGAGAUGAAAUGCAUCTT against Efemp2	0.264 (inactive)
CCUUGUACACGGAUUGAAUTT against Itga6	-0.192 (inactive)
GCACCUAAUGAUCACAGUGTT against Nrip3	0.393 (inactive)
CCUGGAUCAGCAAUCCACATT against Lpxn	-0.503 (inactive)
GGGAGUGCCUGGGUUUGUATT against Dusp28	3.19 (active)

Sequence	z-score
GGACAAUGCAGUGCUGAAATT against Car2	3.37 (active)
CCAGACAUGAAACUUGUAUTT against Mms19	-0.165 (inactive)
GUCAGAUCUCAGAAUCAUGTT against Ercc6l2	-2.27 (active)
GGAUGCAAUCGACAUGGAGTT against Atp5pb	2.71 (active)
GGUCAUGAAUUACUAUUCCTT against Cyth2	1.02 (inactive)
CCCUGUAAGGUUGAUUGUGTT against Oog3	0.535 (inactive)
GGUUAAAUCGAUUUUGCAUTT against Acbd5	-0.185 (inactive)
GUACUUGAAACGAACUGGATT against B4galnt4	-1.68 (inactive)
GGCACUGUAAAUGUACUCATT against Rbak	-2.54 (active)
GCCCAACCUGUCCAUACUUTT against Guca2b	-0.193 (inactive)
GGCAUCCAUGUGCUCUUUCTT against Tex13a	-2.49 (active)
GGAGAAUCAGGGUAGCACATT against Txnl4a	-0.52 (inactive)
CCCAACUUAAAAGUACGUUTT against Hdac5	0.83 (inactive)
GGUGAAAAUACAUUGCCAGTT against Plk4	-0.712 (inactive)
CGACUCUUACCAACCUUUUTT against Lhx2	0.477 (inactive)
GGACUUCCAGAUCCAACCUTT against Robo4	-0.867 (inactive)
GGCUAUGGAAAAAGAUAUGTT against Il21r	-1.02 (inactive)
CCCUGCUUGAAUCUCUUCGTT against Tyk2	-0.191 (inactive)
GGAAGUUUACCAGUCUAUCTT against Pik3c2a	1.4 (inactive)
GGGAUUCGGUGAAGAUUUGTT against Nfe2l1	-0.736 (inactive)
GGGUUUGACUGUACAGUACTT against Adamts4	-1.29 (inactive)
GCGGACAUGAGUUUGAAUGTT against Bnipl	-0.858 (inactive)

Sequence	z-score
CCUUAAUAAAUCUAGUGGCTT against Stmn3	-0.567 (inactive)
CGGAAUCAUACAUUGGUUCTT against Zfp217	1.22 (inactive)
GCUGGUUACAUAAAGCUACTT against Slc25a51	0.0694 (inactive)
CCAUCUUCAGCAGUGGAAATT against Rph3al	-1 (inactive)
GGAAGAAAAAAACUUCGUUTT against Gabrg3	0.186 (inactive)
GCAAGCAAUAGAGGAACCUTT against Rnf38	0.0643 (inactive)
GCCUUCCUGAAUUUAAAGATT against Myo5b	1.33 (inactive)
UCUCAUUGCAAUUCUGGGATT against Olfr675	0.566 (inactive)
GCAGCCUUCGUGAGUCUGUTT against Asb1	-0.666 (inactive)
CCAACUUCAAAACUAUCGUTT against Trp53bp1	2.19 (active)
GGAAAUCUUCAUGAUCAGUTT against Fam24b	-2.24 (active)
GCGAACUUUUACAUUUCGATT against Gmpr	0.272 (inactive)
GGAGAGAAAUUUGACACUCTT against Mgrn1	-0.0326 (inactive)
GGACUAUCCAGGAAUCGUGTT against Ergic3	0.713 (inactive)
GGGUGGACCUUCGGAAUUATT against Mrpl23	1.52 (inactive)
CGAAAAUCUUCUGGCUCACTT against Llgl2	-0.922 (inactive)
GGAAGCUGUCCAAAAUGAGTT against Hnf4a	2.55 (active)
GGAAGACAACAACCUAGAATT against Rpn1	-0.894 (inactive)
GGACUUCUUGGACCUACUUTT against F5	-1.55 (inactive)
CCAGUAUGAGAACUACGAUTT against Loxl1	-0.345 (inactive)
